Laboratory results reported in PubChem BioAssay (NCI).
About 83,000 compounds went through this panel and 20% of them were active in at least one assay; those are over-represented in the sample as a whole.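 Single-concentration screen, 48 h exposure, 96-well plates. Endpoint: percent growth. Below 10 = active.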 Unmarked numbers belong to inactive results. Active and inactive are the calls of the source.

How the values were obtained:
Test in all cases: NCI-60 one-dose screen, 48 h (100 = growth as untreated, 0 = no growth, -100 = all killed)
Settings in all cases: 10 µM unless noted
[1] = system: RPMI-8226 leukemia
[2] = system: OVCAR-8 ovarian
[3] = system: OVCAR-5 ovarian
[4] = system: OVCAR-4 ovarian
[5] = system: SK-OV-3 ovarian
[6] = system: IGROV1 ovarian
[7] = system: OVCAR-3 ovarian
[8] = system: HS 578T breast
[9] = system: NCI/ADR-RES ovarian
[10] = system: T-47D breast
[11] = system: BT-549 breast
[12] = system: MDA-MB-435 melanoma
[13] = system: SW-620 colon
[14] = system: MCF7 breast
[15] = system: HCT-116 colon
[16] = system: HCC-2998 colon
[17] = system: KM12 colon

CSc1nc2ccc(C)cc2cc1/C=N/O
growth [1]: 106%
growth [2]: 84.6%
growth [3]: 81.6%
growth [4]: 91%
growth [5]: 86%
growth [6]: 87.8%
growth [7]: 106%
growth [8]: 75%
growth [9]: 98.1%
growth [10]: 71%
growth [11]: 73.2%
growth [12]: 91.5%
growth [13]: 85.6%
growth [14]: 86.3%
growth [15]: 81.1%
growth [16]: 96.6%
growth [17]: 93.7%

CCN(CC)S(=O)(=O)c1ccc(NC(=O)CSc2nnc(C)n2-c2ccccc2)cc1
growth [1]: 103%
growth [2]: 102%
growth [3]: 95.4%
growth [4]: 102%
growth [5]: 105%
growth [6]: -1.42% (active)
growth [7]: 116%
growth [8]: 95.5%
growth [9]: 99.2%
growth [10]: 106%
growth [11]: 117%
growth [12]: 99.2%
growth [13]: 105%
growth [14]: 113%
growth [15]: 102%
growth [16]: 109%
growth [17]: 104%

OC(COc1ccccc1Cl)CN1CCN(c2cccc(Cl)c2)CC1 (stereo unspecified)
growth [1]: 115%
growth [2]: 91.9%
growth [3]: 97.8%
growth [4]: 110%
growth [5]: 109%
growth [6]: 122%
growth [7]: 113%
growth [8]: 112%
growth [9]: 113%
growth [10]: 109%
growth [11]: 95.5%
growth [12]: 109%
growth [13]: 110%
growth [14]: 93.8%
growth [15]: 98.3%
growth [16]: 114%
growth [17]: 104%

O=C(N=c1oc2ccccc2cc1-c1cc2ccccc2[nH]1)Nc1ccc(Cl)cc1
growth [1]: 88.3%
growth [2]: 99.7%
growth [3]: 101%
growth [4]: 91.9%
growth [5]: 89.4%
growth [6]: 59.7%
growth [7]: 103%
growth [8]: 96.5%
growth [9]: 98.7%
growth [10]: 91.1%
growth [11]: 90.7%
growth [12]: 104%
growth [13]: 95.5%
growth [14]: 83.5%
growth [15]: 89.2%
growth [16]: 99.7%
growth [17]: 99.2%

COc1cc(/C=C/C(=O)/C=C/c2cc(OC)c3c(c2OC)OCO3)c(OC)c2c1OCO2
growth [1]: 15.7%
growth [2]: 2.45% (active)
growth [3]: 81.8%
growth [4]: 32%
growth [5]: 78.2%
growth [6]: 29.8%
growth [7]: 0.304% (active)
growth [8]: 63.8%
growth [9]: 28.3%
growth [10]: 31%
growth [11]: 31.4%
growth [12]: 11.5%
growth [13]: 17.8%
growth [14]: 19.1%
growth [15]: 2.58% (active)
growth [16]: 107%
growth [17]: 37%

CCCCC1CCCC12NC(=O)NC2=O (stereo unspecified)
growth [1]: 101%
growth [2]: 113%
growth [3]: 88.2%
growth [4]: 106%
growth [5]: 110%
growth [6]: 88.8%
growth [7]: 92.8%
growth [8]: 112%
growth [9]: 92.9%
growth [10]: 91.7%
growth [11]: 95.1%
growth [12]: 109%
growth [13]: 102%
growth [14]: 105%
growth [15]: 99.4%
growth [16]: 96.9%
growth [17]: 106%

CC(=O)OC[C@H]1OC(Sc2sc(C(=O)c3ccc(Br)cc3)c(N)c2-c2nc3ccccc3s2)[C@H](OC(C)=O)[C@@H](OC(C)=O)[C@H]1OC(C)=O (stereo partly specified)
growth [1]: 65.5%
growth [2]: 80.3%
growth [3]: 105%
growth [4]: 46.9%
growth [5]: 57.3%
growth [6]: 68.8%
growth [7]: 67.1%
growth [8]: 95.4%
growth [9]: 88.4%
growth [10]: 67.4%
growth [11]: 90.2%
growth [12]: 91.7%
growth [13]: 104%
growth [14]: 94.6%
growth [15]: 91.3%
growth [16]: 98.8%
growth [17]: 95.7%

COc1cccc2nc3n(c12)C(c1c(F)cccc1F)SC3 (stereo unspecified)
growth [1]: 70.4%
growth [2]: 103%
growth [3]: 80.8%
growth [4]: 97.4%
growth [5]: 101%
growth [6]: 7.38% (active)
growth [7]: 132%
growth [8]: 92.7%
growth [9]: 95.7%
growth [10]: 104%
growth [11]: 108%
growth [12]: 106%
growth [13]: 106%
growth [14]: 104%
growth [15]: 93.8%
growth [16]: 99.9%
growth [17]: 100%

Cc1nc(/N=C(\N)NC(=O)Nc2cccc(Cl)c2)sc1C
growth [1]: 77%
growth [2]: 94.5%
growth [3]: 96.3%
growth [4]: 99.3%
growth [5]: 87.7%
growth [6]: 63.1%
growth [7]: 81.5%
growth [8]: 68.8%
growth [9]: 42.3%
growth [10]: 73.5%
growth [11]: 71.7%
growth [12]: -13.5% (active)
growth [13]: 38.2%
growth [14]: 35.9%
growth [15]: 66.4%
growth [16]: 78.2%
growth [17]: 41.6%

O=c1[nH][n+](-c2ccc(Br)cc2)no1
growth [1]: 56.6%
growth [2]: 55.7%
growth [3]: 74.7%
growth [4]: 57.9%
growth [5]: 82.3%
growth [6]: 62.1%
growth [7]: 58.8%
growth [8]: 97.7%
growth [9]: 73.9%
growth [10]: 28.1%
growth [11]: 83.1%
growth [12]: 22.6%
growth [13]: 36.8%
growth [14]: 32.8%
growth [15]: 79%
growth [16]: 12.7%
growth [17]: 23.3%

CCN1C(=O)N(CC)C2Nn3c(s/c(=C4\C(=O)N(CC(C)C)c5ccccc54)c3=O)=NC21 (stereo unspecified)
growth [1]: 50.6%
growth [2]: 44.7%
growth [3]: 52.5%
growth [4]: 56.5%
growth [5]: 56.2%
growth [6]: 47.9%
growth [7]: 21.5%
growth [8]: 40.5%
growth [9]: 11.3%
growth [10]: 46%
growth [11]: 52.7%
growth [12]: -45.9% (active)
growth [13]: 35.7%
growth [14]: 26.1%
growth [15]: 14.4%
growth [16]: 76.5%
growth [17]: 31.9%

COc1ccc(C2=Nn3c(nnc3-c3cc(Cl)cc(Cl)c3Cl)SC2)cc1
growth [1]: 1.17% (active)
growth [2]: 19.5%
growth [3]: 6.36% (active)
growth [4]: 30.8%
growth [5]: 24.4%
growth [6]: -11% (active)
growth [7]: -24.6% (active)
growth [8]: 11.7%
growth [9]: -20.8% (active)
growth [10]: 68.6%
growth [11]: -31.2% (active)
growth [12]: -46.7% (active)
growth [13]: 20.2%
growth [14]: 7.11% (active)
growth [15]: -27% (active)
growth [16]: -57.9% (active)
growth [17]: 6.48% (active)

CN(C)c1ccc(/C=N\Nc2cc(=O)[nH]c3ccc(Cl)cc23)cc1
growth [1]: 93.2%
growth [2]: 93.4%
growth [3]: 101%
growth [4]: 121%
growth [5]: 82.9%
growth [6]: 75.3%
growth [7]: 108%
growth [8]: 82.8%
growth [9]: 99.8%
growth [10]: 81.7%
growth [11]: 85.5%
growth [12]: 105%
growth [13]: 86%
growth [14]: 81%
growth [15]: 88.4%
growth [16]: 104%
growth [17]: 104%

CCOC(=O)/C(C#N)=C\Nc1ccc2ncnc(Nc3ccc(Cl)cc3Cl)c2c1
growth [1]: 79.5%
growth [2]: 87%
growth [3]: 82.2%
growth [4]: 95.1%
growth [5]: 97%
growth [6]: 55%
growth [7]: 67.6%
growth [8]: 75.5%
growth [9]: 85.4%
growth [10]: 58.6%
growth [11]: 89.6%
growth [12]: 75.7%
growth [13]: 100%
growth [14]: 87.6%
growth [15]: 92.9%
growth [16]: 119%
growth [17]: 79.1%

O=C(/C=C/c1ccc([N+](=O)[O-])o1)NNC(=O)c1cc2ccccc2cc1O
growth [1]: -6.98% (active)
growth [2]: 8.19% (active)
growth [3]: 45.7%
growth [4]: 29.3%
growth [5]: 32.8%
growth [6]: -1.53% (active)
growth [7]: -32.3% (active)
growth [8]: 33%
growth [9]: 5.33% (active)
growth [10]: 2.44% (active)
growth [11]: -4.88% (active)
growth [12]: -13.3% (active)
growth [13]: -5.85% (active)
growth [14]: 32.9%
growth [15]: -100% (active)
growth [16]: -18.4% (active)
growth [17]: 11.6%

COc1ccc([C@H]2c3cc(OC)c(OC)cc3C=C(C=O)C2CO)cc1OC (stereo partly specified)
growth [1]: 61.5%
growth [2]: 60.8%
growth [3]: 106%
growth [4]: 63.5%
growth [5]: 73.3%
growth [6]: 34.1%
growth [7]: -30.6% (active)
growth [8]: 14.2%
growth [9]: 70.8%
growth [10]: 45.2%
growth [11]: 58.6%
growth [12]: -24% (active)
growth [13]: 21.5%
growth [14]: 18.5%
growth [15]: 23.8%
growth [16]: 58.4%
growth [17]: 21%

COc1ccc(N2C(=O)C(Oc3ccccc3)C2c2ccc(C)cc2)cc1 (stereo unspecified)
growth [1]: 106%
growth [2]: 91.8%
growth [3]: 100%
growth [4]: 93.4%
growth [5]: 106%
growth [6]: 102%
growth [7]: 112%
growth [8]: 94%
growth [9]: 101%
growth [10]: 96.9%
growth [11]: 99.3%
growth [12]: 98.7%
growth [13]: 94.8%
growth [14]: 96.3%
growth [15]: 95.5%
growth [16]: 97.7%
growth [17]: 96.2%

COc1cccc(-c2nn(-c3ccccc3)cc2-c2ccnc(N3CCOCC3)c2)c1
growth [1]: 67.9%
growth [2]: 96.6%
growth [3]: 94.7%
growth [4]: 84.2%
growth [5]: 87.9%
growth [6]: 79.5%
growth [7]: 95.5%
growth [8]: 115%
growth [9]: 77.5%
growth [10]: 51.7%
growth [11]: 87.9%
growth [12]: 98.9%
growth [13]: 105%
growth [14]: 87%
growth [15]: 79.8%
growth [16]: 93.8%
growth [17]: 86.1%
